Compound activity: PubChem BioAssay, National Center for Advancing Translational Sciences (NCATS)
TGFb inhibitor – TGF-b pathway inhibition; HepG2 CAGA-GFP TGF-b/SMAD3 reporter, GFP fluorescence, 18 h; TGF-beta stimulated, 500 pg/mL final; Potency, µM (doses to about 46.1 µM), inactives show at the top dose activity, negative = inhibition, usual class: inhibitors; hit rate 1.2% among 410,000; AID 588855; also: potency is read from the fitted curve at half-maximal effect; % is scaled to controls: 0 for no effect and ±100 for the full control effect; nearly all actives have a fitted effect of over 65% in size
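Smad-responsive CAGA-GFP expression was quantified in HEPG2 cells exposed to compounds and 500 pg/mL final TGF-beta for 18 h at 37 degrees C; unstimulated wells defined full inhibition.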
HepG2 viability – HepG2 cytotoxicity, counter-screen for TGF-b inhibitors. hit rate 0.76% among 410,000. Potency, µM (doses to about 46.1 µM), for the others: at the top dose activity change, negative = cytotoxicity, usual class: cytotoxic. HepG2 CAGA-GFP viability, ATP luminescence, 18 h; also: potency is read from the fitted curve at half-maximal effect
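HepG2 CAGA-GFP cells (1000/well, DMEM with 1% FBS) received compound, then TGF-beta at 500 pg/mL final, and were incubated 18 hours at 37 degrees C. Viability was read by CellTiter-Glo luminescence. Media-only wells were set as complete cell-killing and DMSO as no toxicity.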
TDP1 block – inhibitors of human tyrosyl-DNA phosphodiesterase TDP1. recombinant TDP1, AlphaScreen DNA substrate cleavage. Potency, µM (series often up to 130 µM), without a hit: at the highest dose activity change, negative = inhibition, usual class: inhibitors. hit rate 0.28% among 350,000; also: potency is read from the fitted curve at half-maximal effect; % is scaled to controls: 0 for no effect and ±100 for the full control effect; nearly all actives have a fitted effect of over 40% in size
Target sequence (Q9NUW8 whole entry, looked up): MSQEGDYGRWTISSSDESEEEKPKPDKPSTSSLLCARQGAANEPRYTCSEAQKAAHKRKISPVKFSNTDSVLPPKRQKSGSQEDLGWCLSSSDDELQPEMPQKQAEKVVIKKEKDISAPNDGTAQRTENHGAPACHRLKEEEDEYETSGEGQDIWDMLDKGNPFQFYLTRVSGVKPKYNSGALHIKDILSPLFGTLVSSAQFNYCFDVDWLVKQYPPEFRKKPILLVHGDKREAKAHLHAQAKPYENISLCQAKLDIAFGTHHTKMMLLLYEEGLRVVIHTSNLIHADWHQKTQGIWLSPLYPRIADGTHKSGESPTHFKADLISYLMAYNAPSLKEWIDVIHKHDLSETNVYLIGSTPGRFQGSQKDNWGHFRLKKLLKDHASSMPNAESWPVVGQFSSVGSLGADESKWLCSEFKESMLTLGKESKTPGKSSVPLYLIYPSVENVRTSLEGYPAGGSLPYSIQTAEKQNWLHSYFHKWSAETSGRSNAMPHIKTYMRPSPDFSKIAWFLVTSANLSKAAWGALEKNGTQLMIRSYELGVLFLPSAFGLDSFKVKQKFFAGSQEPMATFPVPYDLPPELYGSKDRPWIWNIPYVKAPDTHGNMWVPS
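Tdp1 1 nM final; 15 min RT w/ cpd; substrate 15 nM, 5 min; beads 10 ug/ml, 10 min; AlphaScreen read. Neg ctrl: no enzyme.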
DT40 TDP1 CPT – growth inhibition of DT40 Tdp1-/-;hTDP1 cells with camptothecin (screen for TDP1 inhibitors); chicken DT40 Tdp1-/-;hTDP1 cells + 20 nM CPT, ATP luminescence, 48 h; Potency, µM (doses to about 46.2 µM), for the others: at the top dose activity change, negative = growth inhibition, actives largely listed as inhibitors; hit rate 12% among 420,000; AID 686979; also: potency is read from the fitted curve at half-maximal effect; % is scaled to controls: 0 for no effect and ±100 for the full control effect; nearly all actives have a fitted effect of over 55% in size
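Cell growth measured by CellTiter-Glo luminescence after a minimum 48 h, 37 C compound exposure with 20 nM CPT in Tdp1-knockout DT40 cells stably expressing hTDP1, seeded 400/well; qHTS titration format.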
IL-1B inflam inh – inflammasome signaling inhibition, IL-1 beta readout. THP-1 LPS/ATP IL-1B secretion, AlphaLISA, 16 h; active compounds read low. activity change, % at 57.5 µM. hit rate 4.7% among 360,000; in the data active = activity change below about -50%; inconclusive = mostly about -30% to -49%; also: % is scaled to controls: 0 for no effect and ±100 for the full control effect
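Secreted IL-1B measured by AlphaLISA bead assay after 16 h compound exposure of THP-1 cells; compounds (final up to 57.5 uM) added 1 h before LPS (250 ng/mL) and ATP (1.25 mM) stimulation; lower signal means less secretion.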
TDP1 cell noCPT – qHTS for Inhibitors of human tyrosyl-DNA phosphodiesterase 1 (TDP1): qHTS in cells in absence of CPT; hit rate 15% among 420,000; AID 686978, 2013; Potency, µM (titrated, usually from 46.2 µM), for inactives: at the highest dose activity change, negative = growth inhibition, most hits filed as inhibitors; DT40 Tdp1-/- hTDP1 cells, no CPT, ATP luminescence, 48 h; also: potency is read from the fitted curve at half-maximal effect; % is scaled to controls: 0 for no effect and ±100 for the full control effect; nearly all actives have a fitted effect of over 55% in size
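Readout: luminescence from CellTiter-Glo after 30 min in the dark at RT. Cells: DT40 Tdp1-/- with stable hTDP1, 400/well. Exposure: compounds alone, ≥48 hr, 37 °C.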
* = called active by the depositor; u = inconclusive; x = no result given; ! = not active in a repeat; [ ] = another dose, or the depositor's remark. Shown are actives, neighbours in structure and some others; about 19% of the full set was active somewhere. Unless noted, calls follow the shape of the dose curve; as a rule, active = well fitted curve in the direction sought with a large enough effect; inconclusive = small, poorly fitted or top-dose-only effect, or another doubt; inactive = no such curve, though single readings can be large; an effect the other way counts as inactive or inconclusive.

SMILES	TGFb inhibitor	HepG2 viability	TDP1 block	DT40 TDP1 CPT	IL-1B inflam inh	TDP1 cell noCPT
Cc1ccc(S(=O)(=O)NCC(=O)OCC(=O)N2N=C(c3ccc(Cl)cc3)CC2c2ccco2)cc1C (stereo not drawn)	u	-1.8%	3.2%	u	2.6	23.1µM*
COc1cccc(C(O)c2nc(-c3ccncc3)cs2)c1 (stereo not drawn)	9.0%	-11.4%	x	23.1µM*	13.3	9.2µM*
O=c1c2ccccc2nc(/C=C/c2ccc(O)cc2)n1-c1cccc(O)c1	27.9%	-11.5%	u	u	24.2	u
CCCCOc1ccc(CCN)cc1Cl	u	-75.9%	5.5%	2.31µM*	-68.8*	2.06µM*
OC[C@@H]1CCCN2CCCC[C@@H]12	x	x	8.6%[56.1 µM]	4.3%	x	-6.7%
O=C(O)c1cc(O)c(O)c(O)c1	x	x	u	0.581µM*	x	0.92µM*
COc1ccc(C(=O)OC2C[C@H]3CC[C@@H](C2)N3C)cc1OC (stereo partly drawn)	x	x	4.1%[21 µM]	x	x	x
O=C(c1ccccc1F)c1cn(Cc2ccc(F)cc2)c2ccccc12	u	5.3%	-10.8%	16.4µM*	u	u
O=C(O)c1ccc(NC(=O)N2C[C@H]3C[C@@H](C2)c2cccc(=O)n2C3)cc1	2.3%	-1.0%	7.5%	13.6%[9.04 µM]	11.2	3.6%[9.04 µM]
CCCCn1c(=O)c(C(=O)Nc2cnccn2)c(O)c2ccccc21	2.0%	-22.6%	-2.0%	2.91µM*	0.0	5.17µM*
COC(=O)C1=C(c2ccc(C(C)=O)cc2)C[C@@H]2CC[C@H]1N2C(=O)N1CCC(O)(c2ccc(Cl)cc2)CC1	-25.4%	-16.2%	2.7%	16.4µM*	-15.9	9.2µM*
Cc1ccc2nc(N3CCC(C(=O)N4CCC5(CC4)OCCO5)CC3)sc2c1	-15.4%	-18.1%	5.2%	u	-2.0	u
N[C@H](CP(=O)(O)O)C(=O)O	x	x	-4.8%	21.1%	x	-2.8%
COc1ccc(C(=O)N/N=C/C23CC[C@@H](O)CC2(O)CC[C@@H]2[C@@H]3CCC3(C)C(C4=CC(=O)OC4)CCC23O)cc1 (stereo partly drawn)	-6.0%	-32.8%	x	-2.7%	-70.6*	-1.2%
OC(COCc1ccc(Cl)cc1)CN1CC=C(c2ccccc2)CC1 (stereo not drawn)	u	28.2µM*!	3.0%	16.4µM*	-70.1*!	10.3µM*
COc1cccc(-n2c(/C=C/c3ccccn3)nc3ccccc3c2=O)c1	1.8%	0.5%	x	u	-84.0*	u
CC12CCC(=O)C=C1C=CC1C2CCC2(C)C(O)CCC12 (stereo not drawn)	24.3%	19.2%	x	5.8%	30.9	-26.7%
CC(C)CCCC(C)C1CCC2C3CC(=O)[C@H]4CC(O)CC[C@]4(C)C3CC[C@@]12C (stereo partly drawn)	x	x	-4.5%[56.1 µM]	u	x	u
CCS(=O)(=O)Nc1ccc(C2=NN(C(=O)c3ccco3)C(c3ccc(Cl)o3)C2)cc1 (stereo not drawn)	-13.1%	-27.5%	0.7%	u	-62.8*	23.1µM*
C[C@@H]1CO1	x	x	3.6%	x	x	x
COc1ccccc1-c1nc2c(c(SCc3cccc(Cl)c3)n1)Cc1c(CO)cnc(C)c1O2	-7.0%	3.3%	7.7%	9.2µM*	x	18.4µM*
CCn1cc(CN2CCCC(C(=O)c3cccc(OC)c3)C2)c(C)n1 (stereo not drawn)	-5.3%	-13.7%	3.6%	-21.4%	34.7	-27.0%
CC(C)c1ccc(C(=O)N2CCCC(c3cc(C(=O)Nc4ccccc4Cl)no3)C2)cc1 (stereo not drawn)	u	-26.6%	x	14.6µM*	36.3	5.8µM*
COc1ccc(-n2c(-c3ccccc3[N+](=O)[O-])nc3ccccc3c2=O)cc1	1.2%	-2.4%	x	23.1µM*	-10.2	14.6µM*
